# High-throughput results deposited in PubChem by several laboratories.
# A selection: hits, their analogues and other compounds. The true share with any hit is near 1.2%.
# SSB-PriA inh: blocks PriA binding to SSB C-terminal tail. AlphaScreen SSBct-PriA binding, biotinylated peptide. inhibition, % at 33 µM. 430,000 tested, 0.6% active. AID 1272365; in the data active means inhibition mostly above about 37%, no sharp cut-off; inactive means mostly below about 20%;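 further: plate controls were negative control peptide for no effect and reference peptide for full effect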
# Mtb UGM inh: Mtb UDP-galactopyranose mutase inhibition. P9WIQ1. 320,000 tested, 0.06% active. inhibition, % at 10 µM. purified UGM, fluorescence polarization probe displacement; in the data active means inhibition above about 10%, passing the limit was not always enough
# Rv3671c protease: inhibits the M. tuberculosis serine protease Rv3671c. inhibition, % at 5.96 µM. 320,000 tested, 0.048% active. P9WHR9; in the data active means inhibition above about 38%;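 further: extracellular domain of Rv3671c used as enzyme; 0% = enzyme with DMSO and 100% = no enzyme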
# Target sequence (P9WHR9 whole entry, looked up, the tested form may be a part): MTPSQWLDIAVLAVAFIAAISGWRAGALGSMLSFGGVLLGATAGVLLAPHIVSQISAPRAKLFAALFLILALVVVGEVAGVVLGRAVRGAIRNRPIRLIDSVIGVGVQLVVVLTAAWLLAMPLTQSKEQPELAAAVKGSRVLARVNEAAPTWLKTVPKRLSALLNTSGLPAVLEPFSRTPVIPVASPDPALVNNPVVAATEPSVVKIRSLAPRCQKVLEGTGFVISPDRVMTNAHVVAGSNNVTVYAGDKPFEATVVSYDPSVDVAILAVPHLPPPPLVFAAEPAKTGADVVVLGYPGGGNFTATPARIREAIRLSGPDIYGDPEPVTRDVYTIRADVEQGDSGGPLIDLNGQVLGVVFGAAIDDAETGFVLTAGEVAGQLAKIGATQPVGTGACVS
# PrP UTR inh: inhibition of PrP 5' UTR reporter expression; 340,000 tested, 0.35% active; cell-based PrP 5' UTR mRNA reporter, plate reader; inhibition, % (test concentration not listed); in the data active means inhibition above about 52%; further: 0 = median of the neutral control wells
# PrPC TRFRET: reduces human prion protein on the cell surface; AID 720596; inhibition, % at 13.8 µM; 370,000 tested, 0.43% active; P04156; cell surface PrPC, TR-FRET read-out; in the data active means inhibition above about 24%; further: 0% = median of the test wells and 100% = reference compound wells
# FadD28 FP inh: blocks FadD28 binding to the bisubstrate probe | AID 588549 | fluorescence polarization | inhibition, % at 12.5 µM | 360,000 tested, 0.22% active; in the data active means inhibition above about 8.5%, passing the limit was not always enough
# PrP UTR cherry: prion 5' UTR mRNA inhibition, cherry-pick retest. inhibition, % at 2.5 µM. 1,100 tested, 48% active. shares compounds with PrP UTR inh. cell-based prion protein 5' UTR reporter, plate reader; in the data active means inhibition above about 54%
# PrPC confirm: confirmation of inhibitors of cell surface human prion protein; AID 743200; cell surface PrPC level, TR-FRET; inhibition, % at 13.8 µM; shares compounds with PrPC TRFRET; 1,500 tested, 65% active; in the data active means inhibition above about 25%
# LD9 tox: LD9 cell cytotoxicity, PrPc inhibitor counter-screen. shares compounds with PrPC TRFRET. LD9 cells cytotoxicity, luminescence viability. inhibition, % at 13.8 µM. 1,500 tested, 29% active. AID 743201; in the data active means inhibition above about 9.5%
# Starred values were filed as active, the others as inactive; i = inactive; ? = inconclusive; nt = no result given.
SMILES,SSB-PriA inh,Mtb UGM inh,Rv3671c protease,PrP UTR inh,PrPC TRFRET,FadD28 FP inh,PrP UTR cherry,others
O=C(CNS(=O)(=O)Cc1ccccc1Cl)N1CCO[C@H](c2ccccc2)C1,-2,nt,nt,nt,nt,nt,nt,
COc1cccc(N2C(=O)NC(=O)/C(=C/c3ccc4c(c3)Cc3ccccc3-4)C2=O)c1,-9,3,-8,-15,1,-3,nt,
CC(=O)OC(C)(C)/C=C/C(=O)C(C)(O)C1[C@H](O)C[C@@]2(C)C3CC=C4C(CC[C@@H](O)C4(C)C)[C@]3(CO)C(=O)C[C@]12C (some centres undefined),-5,0,6,81*,30*,1,90*,PrPC confirm=33*;LD9 tox=3
Nn1c(-c2ccncc2)n[nH]c1=S,5,nt,nt,nt,nt,nt,nt,
CS(=O)(=O)c1ccc(NCCCSc2nnc(-c3cccs3)n2-c2ccccc2)c([N+](=O)[O-])c1,19,nt,nt,nt,nt,nt,nt,
Fc1ccccc1-c1nc(-c2ccccc2)no1,-73,1,-2,-58,4,-3,nt,
O=C(Nc1ccc2oc(=O)ccc2c1)c1cccs1,-8,nt,nt,nt,nt,nt,nt,
CCCCCN1C=CC(=C2C(=O)c3ccccc3C2=O)C=C1,2,-2,-2,89*,-12,-2,89*,
O=c1[nH]c2cc([N+](=O)[O-])ccc2c2ccc([N+](=O)[O-])cc12,3,nt,nt,88*,1,-2,-8,
C=CCNC(=S)NN=C(C)c1ccccn1,-5,nt,nt,nt,nt,nt,nt,
CCOC(=O)Cc1csc(N/N=C/c2ccc(Cl)cc2)n1,i,0,0,66*,2,-2,2,
O=C(CN1C(=O)c2ccccc2S1(=O)=O)c1ccc2c(c1)OCCCO2,-7,0,2,95*,3,-2,97*,
COc1cc(/C=C2\COC/C(=C\c3cc(OC)c(OC)c(OC)c3)C2=O)cc(OC)c1OC,-7,nt,nt,89*,-3,2,97*,
CCN(CC)c1ccc(C(=C2C=CC(=[N+](CC)CC)C=C2)c2ccc(N(CC)CC)cc2)cc1,111,nt,nt,52*,-143,-1,?,
CC(C)(C)c1ccc(OC[C@@H](O)CNc2ccc(Br)cc2)cc1,3,nt,nt,nt,nt,nt,nt,
CCN(CC)c1ccc(/C=C(/C#N)C(=O)NC(C)C)o1,6,-2,-3,82*,-22,-1,-24,
C[C@H](CO)N1C[C@H](C)[C@@H](CN(C)S(C)(=O)=O)Oc2ccc(NS(=O)(=O)c3cn(C)cn3)cc2C1=O,-4,nt,-1,90*,-5,-1,1,
COc1ccc(/C(=C\Nc2ccc(C)c(C)c2)C(C)=O)cc1OC,-7,0,-2,-8,-3,-1,nt,
CN(C)c1ccc(C(=O)NCCCS(=O)(=O)N2CCN(c3ccccc3)CC2)cc1,-14,nt,nt,nt,nt,nt,nt,
C=CCSc1nnc(NC(=O)CSc2nnc(C)s2)s1,-18,3,-7,81*,3,-2,-34,
COC(=O)c1cc(NS(=O)(=O)c2ccc(N3CCCCC3)c([N+](=O)[O-])c2)cc(C(=O)OC)c1,28,3,-31,-5,0,1,nt,
O=C(NC1CCCCC1)c1n[nH]c2c1CCCCC2,-5,0,-2,79*,4,0,59*,
Cc1nn(C)c(C)c1/C=N/NC(=O)C(C)(C)Oc1ccc(Cl)cc1,nt,-3,4,5,nt,-3,nt,
Cn1nc(C(=O)N2CCN(c3ccccc3Cl)CC2)ccc1=O,-10,nt,nt,nt,nt,nt,nt,
O=C(CCCn1nc(-c2ccc(Cl)cc2)ccc1=O)Nc1cccc(C(F)(F)F)c1,-8,nt,nt,nt,nt,nt,nt,
SMILES,SSB-PriA inh,Mtb UGM inh,Rv3671c protease,PrP UTR inh,PrPC TRFRET,FadD28 FP inh,PrP UTR cherry,others
COc1cc(-c2noc(C)c2/C=C/c2ccc(OC(C)=O)cc2)cc(OC)c1OC,-16,-1,-10,64*,12,-2,85*,
Cc1cc2nc(/C=C/c3cccnc3)[nH]c2cc1C,-20,0,nt,66*,-1,-6,84*,
N#CC1(Nc2ccc(S(N)(=O)=O)cc2)CCCC1,3,nt,nt,74*,9,0,-13,
COc1ccc(Nc2nc(Nc3ccc4ncccc4c3)nc(N3CCOCC3)n2)cc1,0,nt,nt,nt,nt,nt,nt,
Fc1ccc(-c2nnc(NC3=NCCCCC3)o2)cc1,0,nt,-2,78*,5,-3,64*,
NC(=S)c1cn(C2OC(CO)C(O)C2O)c2ncnc(N)c12 (centres undefined),-7,2,-1,61*,28*,-1,83*,PrPC confirm=37*;LD9 tox=37*
CCN1/C(=C\C=C\C2=[N+](CC)c3ccccc3C2(C)C)C(C)(C)c2ccccc21,-14,5,-368,63*,nt,-14,67*,
CCOc1ccc(C2NC(=O)NC(c3ccccc3)=C2C(C)=O)cc1OC (centres undefined),8,0,2,-6,27*,-3,nt,PrPC confirm=21;LD9 tox=1
CC1Oc2ccccc2OC1C(=O)NCC#CCN(C)C (centres undefined),1,nt,nt,nt,nt,nt,nt,
CCOC(=O)COc1cccc2c(=O)n(CC(=O)NCc3ccc(F)cc3)ccc12,-10,-5,4,60*,-10,0,84*,
Cc1ccc(-c2nnc(SCC(=O)Nc3ccccc3F)o2)cc1,-9,-1,-2,89*,-2,0,88*,
CC(C)(C)n1ncc2c(=O)n(NC(=O)C3CC3)cnc21,-13,nt,nt,nt,nt,nt,nt,
CCn1c(Cl)c(C=O)s/c1=N\S(=O)(=O)c1ccccc1,nt,1,-2,-17,53*,-4,nt,PrPC confirm=102*;LD9 tox=94*
COc1ccccc1C(=O)NCCN1CCN(c2ccccc2F)CC1,-6,nt,nt,nt,nt,nt,nt,
C=CCn1c(SCC(=O)Nc2nc(-c3ccccc3)ns2)nc2sc3c(c2c1=O)CCC3,-12,nt,nt,nt,nt,nt,nt,
COc1ccc(CCS(=O)(=O)Nc2ccc3c(c2)N(C(=O)C2CCCO2)CC3)cc1 (centres undefined),9,nt,nt,nt,nt,nt,nt,
CC(Sc1ccccn1)C(=O)Nc1ccc2c(c1)OCCO2 (centres undefined),-6,-2,-4,-17,6,-2,nt,
CN(C)CCCN(C(=O)c1ccc2ccccc2c1)c1nc2cc3c(cc2s1)OCO3,29,2,-5,3,-27,-1,nt,
